Assay in all cases: universal protein binding microarray (PBM); transcription factors of Arabidopsis thaliana; high values mean tight binding
For one test, the target named is T1, GST-ANAC092(1-176) (Arabidopsis thaliana, UniProt Q9FKA0 1-176).
T1 sequence: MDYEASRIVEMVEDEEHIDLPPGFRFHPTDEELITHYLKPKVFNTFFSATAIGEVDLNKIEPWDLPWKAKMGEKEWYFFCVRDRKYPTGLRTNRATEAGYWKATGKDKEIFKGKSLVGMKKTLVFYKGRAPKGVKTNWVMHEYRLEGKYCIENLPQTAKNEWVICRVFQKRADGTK
To be noted: protein: recombinant; tags: GST; chain copies: 2; dsDNA, one strand shown. The procedure, abridged: (§1)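 Protein amounts were determined by A280 or anti-GST western blot after glutathione–Sepharose 4B purification of GST-tagged proteins induced in cells, with zinc acetate included for zinc-finger proteins. Duplicate runs at 200 to 500 nM final were done on custom all-10-mer Agilent 4 × 180K arrays made double-stranded by primer extension. The normalised enrichment score (E-score) over gapped and ungapped 8-mers is the measure of binding.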

In a further test the target is T2, GST-ANAC055(1-171) (Arabidopsis thaliana, UniProt Q9LDY8 1-171).
T2 sequence: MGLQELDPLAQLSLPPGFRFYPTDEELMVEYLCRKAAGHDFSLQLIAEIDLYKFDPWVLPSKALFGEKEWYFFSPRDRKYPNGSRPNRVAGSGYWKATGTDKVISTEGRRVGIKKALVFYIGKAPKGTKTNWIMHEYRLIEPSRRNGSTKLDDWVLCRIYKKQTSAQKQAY
To be noted: protein: recombinant; tags: GST; chain copies: 2; dsDNA, one strand shown. The procedure, abridged: as §1

The target in another test is T3, GST-ATAF1 NAC domain (Arabidopsis thaliana, UniProt Q39013 7-158).
T3 sequence: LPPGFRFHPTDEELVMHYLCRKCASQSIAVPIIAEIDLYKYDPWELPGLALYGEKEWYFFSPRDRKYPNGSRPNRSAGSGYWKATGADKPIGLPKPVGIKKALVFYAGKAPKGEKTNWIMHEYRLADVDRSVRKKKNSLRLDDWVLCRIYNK
Conditions: protein: recombinant; tags: GST; chain copies: 2; dsDNA, one strand shown. The procedure, abridged: as §1

The target of test [1] is T4, GST-ANAC092(1-285) full length (Arabidopsis thaliana, UniProt Q9FKA0 1-285).
T4 sequence: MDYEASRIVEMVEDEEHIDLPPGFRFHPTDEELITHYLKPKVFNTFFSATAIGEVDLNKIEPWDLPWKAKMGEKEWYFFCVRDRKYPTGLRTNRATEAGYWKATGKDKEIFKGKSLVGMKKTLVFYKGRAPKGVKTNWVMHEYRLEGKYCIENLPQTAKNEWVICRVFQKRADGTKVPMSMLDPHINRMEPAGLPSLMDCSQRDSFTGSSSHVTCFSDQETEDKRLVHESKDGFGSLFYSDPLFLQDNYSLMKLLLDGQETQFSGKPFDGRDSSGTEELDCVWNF
Conditions: protein: recombinant; tags: GST; chain copies: 2; dsDNA, one strand shown. The procedure, abridged: as §1

For a further test, the target named is T5, GST-NAP(1-166) (Arabidopsis thaliana, UniProt O49255 1-166).
T5 sequence: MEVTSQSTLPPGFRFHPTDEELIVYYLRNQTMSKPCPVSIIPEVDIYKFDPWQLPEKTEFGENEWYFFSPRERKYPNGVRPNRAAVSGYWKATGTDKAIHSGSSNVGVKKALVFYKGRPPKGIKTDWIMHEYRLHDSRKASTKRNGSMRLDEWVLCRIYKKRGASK
Conditions: protein: recombinant; tags: GST; chain copies: 2; dsDNA, one strand shown. The procedure, abridged:
as §1

The next test concerns the target T6, GST-NST2(1-184) (Arabidopsis thaliana, UniProt Q9M274 1-184).
T6 sequence: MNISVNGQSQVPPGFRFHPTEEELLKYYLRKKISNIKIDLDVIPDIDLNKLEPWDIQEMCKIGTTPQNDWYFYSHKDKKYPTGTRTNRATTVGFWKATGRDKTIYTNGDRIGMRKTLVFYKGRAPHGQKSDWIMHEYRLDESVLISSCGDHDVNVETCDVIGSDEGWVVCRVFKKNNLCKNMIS
Conditions: protein: recombinant; tags: GST; chain copies: 2; dsDNA, one strand shown. The procedure, abridged: as §1

The target of another test is T7, GST-SND1(1-203) (Arabidopsis thaliana, UniProt Q9LPI7 1-203).
T7 sequence: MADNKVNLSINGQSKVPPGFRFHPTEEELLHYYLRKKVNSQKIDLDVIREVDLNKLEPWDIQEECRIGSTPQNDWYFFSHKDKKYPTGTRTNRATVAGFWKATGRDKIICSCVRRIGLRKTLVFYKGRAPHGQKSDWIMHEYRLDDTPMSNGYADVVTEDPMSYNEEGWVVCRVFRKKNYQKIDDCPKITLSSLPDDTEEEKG
To be noted: protein: recombinant; tags: GST; chain copies: 2; dsDNA, one strand shown. The gist of the method: as §1

The target of another test is T8, GST-VND3 NAC domain (Arabidopsis thaliana, UniProt Q9FH59 12-162).
T8 sequence: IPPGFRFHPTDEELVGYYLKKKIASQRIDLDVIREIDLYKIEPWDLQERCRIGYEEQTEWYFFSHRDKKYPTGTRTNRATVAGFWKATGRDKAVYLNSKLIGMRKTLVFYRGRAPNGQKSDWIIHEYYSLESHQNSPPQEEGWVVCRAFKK
Conditions: protein: recombinant; tags: GST; chain copies: 2; dsDNA, one strand shown. The gist of the method:
as §1

The target in the next test is T9, GST-VND7 NAC domain (Arabidopsis thaliana, UniProt Q9C8W9 9-158).
T9 sequence: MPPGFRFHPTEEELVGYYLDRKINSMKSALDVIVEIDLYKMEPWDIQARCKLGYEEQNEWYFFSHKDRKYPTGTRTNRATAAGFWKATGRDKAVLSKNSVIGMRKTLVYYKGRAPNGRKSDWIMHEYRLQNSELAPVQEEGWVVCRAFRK
Conditions: protein: recombinant; tags: GST; chain copies: 2; dsDNA, one strand shown. The gist of the method:
as §1

The target of the next test is GST-NTL6(1-168) (Arabidopsis thaliana, UniProt Q9SCK6 1-168). To be noted: protein: recombinant; tags: GST; chain copies: 2; dsDNA, one strand shown. The procedure, abridged: as §1
For a further test, the target named is GST-WRKY1(266-371) (Arabidopsis thaliana, UniProt Q9SI37 266-371). Conditions: protein: recombinant; tags: GST; dsDNA, one strand shown. The gist of the method: as §1
A further test concerns the target T10, GST-ANAC019 NAC domain (Arabidopsis thaliana, UniProt Q9C932 14-162).
T10 sequence: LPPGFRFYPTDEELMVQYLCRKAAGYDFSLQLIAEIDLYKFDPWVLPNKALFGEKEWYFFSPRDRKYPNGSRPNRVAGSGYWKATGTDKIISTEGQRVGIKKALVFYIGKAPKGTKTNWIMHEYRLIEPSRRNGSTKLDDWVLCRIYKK
Conditions: protein: recombinant; tags: GST; chain copies: 2; dsDNA, one strand shown. The procedure, abridged: as §1

In a further test the target is T11, GST-NTL8 NAC domain (Arabidopsis thaliana, UniProt Q9XIN7 14-156).
T11 sequence: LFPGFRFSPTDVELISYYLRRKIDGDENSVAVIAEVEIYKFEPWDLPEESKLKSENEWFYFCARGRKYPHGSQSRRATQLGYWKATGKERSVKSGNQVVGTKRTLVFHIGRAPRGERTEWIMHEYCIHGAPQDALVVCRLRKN
To be noted: protein: recombinant; tags: GST; chain copies: 2; dsDNA, one strand shown. The gist of the method:
as §1

GST-WRKY1(266-371), sequence (Q9SI37 266-371): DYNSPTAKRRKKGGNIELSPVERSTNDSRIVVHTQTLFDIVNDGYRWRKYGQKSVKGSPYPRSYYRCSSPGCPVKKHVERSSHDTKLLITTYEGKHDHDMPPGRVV
GST-NTL6(1-168), sequence (Q9SCK6 1-168): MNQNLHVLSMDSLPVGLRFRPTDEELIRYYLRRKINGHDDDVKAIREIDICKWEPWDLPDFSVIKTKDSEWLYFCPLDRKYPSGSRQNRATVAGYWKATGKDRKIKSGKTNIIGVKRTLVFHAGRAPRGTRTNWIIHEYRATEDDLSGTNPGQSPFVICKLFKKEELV

Take ATGCGTAA: the binding signal was found to be 0.319 E-score with GST-ANAC092(1-176); 0.108 E-score with GST-ANAC055(1-171); 0.115 E-score in the test with GST-ATAF1 NAC domain; 0.356 E-score in [1]; 0.175 E-score with GST-NAP(1-166); 0.243 E-score with GST-NST2(1-184). In addition, the binding signal with GST-SND1(1-203) was 0.436 E-score; with GST-VND3 NAC domain, 0.217 E-score; with GST-VND7 NAC domain it was 0.188 E-score.
Turning to TCGGTCAA, the binding signal in the test with GST-ANAC092(1-176) is 0.132 E-score; with GST-NTL6(1-168) it was 0.0645 E-score; with GST-ANAC055(1-171), 0.0819 E-score; in the test with GST-NAP(1-166), 0.097 E-score; with GST-NST2(1-184) it was 0.0703 E-score; with GST-SND1(1-203) it was 0.0612 E-score. In addition, the binding signal with GST-VND3 NAC domain is 0.0724 E-score; with GST-WRKY1(266-371) it was 0.49 E-score.
As to ACGCTACT, the binding signal in the test with GST-ANAC092(1-176) was 0.385 E-score; in the test with GST-ANAC019 NAC domain it was 0.123 E-score; with GST-ANAC055(1-171), 0.226 E-score; in the test with GST-ATAF1 NAC domain it was 0.288 E-score; in [1], 0.425 E-score; with GST-NAP(1-166), 0.236 E-score. For the same sequence, the binding signal in the test with GST-NST2(1-184) came out at 0.314 E-score; with GST-NTL8 NAC domain, 0.0894 E-score; in the test with GST-SND1(1-203) it was 0.394 E-score; with GST-VND3 NAC domain, 0.241 E-score; with GST-WRKY1(266-371), 0.092 E-score.
In the case of CAGTCAAC, the binding signal was 0.0753 E-score in the test with GST-ANAC092(1-176); 0.084 E-score in the test with GST-ATAF1 NAC domain; 0.0832 E-score with GST-SND1(1-203); 0.0605 E-score with GST-VND3 NAC domain; 0.491 E-score with GST-WRKY1(266-371).
Turning to GACACGCA, the binding signal in the test with GST-ANAC092(1-176) turned out to be 0.43 E-score; with GST-ANAC019 NAC domain it was 0.358 E-score; in the test with GST-ANAC055(1-171), 0.275 E-score; in the test with GST-ATAF1 NAC domain, 0.304 E-score; in test [1], 0.455 E-score; in the test with GST-NAP(1-166) it was 0.283 E-score. Besides, the binding signal turned out to be 0.0949 E-score with GST-NST2(1-184); 0.0711 E-score with GST-NTL8 NAC domain; 0.242 E-score with GST-SND1(1-203); 0.208 E-score with GST-VND3 NAC domain; 0.318 E-score in the test with GST-VND7 NAC domain.
For the sequence ATACGCCA, the binding signal was 0.455 E-score in the test with GST-ANAC092(1-176); 0.22 E-score with GST-ANAC055(1-171); 0.331 E-score in the test with GST-ATAF1 NAC domain; 0.455 E-score in [1]; 0.201 E-score in the test with GST-NAP(1-166); 0.283 E-score in the test with GST-NST2(1-184). For the same sequence, the binding signal with GST-NTL8 NAC domain came to 0.0758 E-score; in the test with GST-SND1(1-203), 0.398 E-score; in the test with GST-VND3 NAC domain, 0.192 E-score; with GST-VND7 NAC domain, 0.247 E-score.
Turning to CCACACGC, the binding signal turned out to be 0.4 E-score with GST-ANAC092(1-176); 0.242 E-score with GST-ANAC019 NAC domain; 0.15 E-score in the test with GST-ANAC055(1-171); 0.155 E-score in the test with GST-ATAF1 NAC domain; 0.436 E-score in [1]; 0.169 E-score with GST-NAP(1-166). In addition, the binding signal is 0.144 E-score in the test with GST-NST2(1-184); 0.0869 E-score with GST-NTL8 NAC domain; 0.213 E-score in the test with GST-SND1(1-203); 0.163 E-score with GST-VND3 NAC domain; 0.181 E-score with GST-VND7 NAC domain.
In the case of ACGCCATC, the binding signal with GST-ANAC092(1-176) stood at 0.421 E-score; in the test with GST-ANAC055(1-171) it was 0.098 E-score; with GST-ATAF1 NAC domain, 0.0609 E-score; in test [1], 0.453 E-score; with GST-NAP(1-166) it was 0.171 E-score; with GST-NST2(1-184), 0.237 E-score. Also, the binding signal came out at 0.41 E-score with GST-SND1(1-203), 0.125 E-score with GST-VND3 NAC domain and 0.108 E-score in the test with GST-VND7 NAC domain.

The values are drawn from article PMC4081100, “A DNA-binding-site landscape and regulatory network analysis for NAC transcription factors in Arabidopsis thaliana”.
